According to PubChem BioAssay AID1159580 (chemical genetic matrix, 2015):
“And” between values parts separate entries of the source, which are not always exact repeats. Equal values may be shown once. In all, about 5,500 compounds went through this assay and about 2,000 (36%) were called active. Another 18% or so got no clear call; they are omitted. The list shows a part of the results. A number with no mark means an inactive call. Rule as the data show it: active = normalized growth mostly below about 0.91 (no sharp cut-off); inconclusive = no clear call, values can overlap the other calls; inactive = mostly above about 0.92.

Experiment: chemical genetic growth profiling, strain panel (AID 1159580);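 also: tested at 20 µM; growth read once vehicle control cultures reached saturation at 30 °C; 1 = growth at the plate median or of vehicle wells; lower values mean less growth of the strain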
Settings: growth OD

For `NC(CO)C(=O)NNCc1ccc(O)c(O)c1O` (configuration not stated), the normalized growth (S. cerevisiae deletion strains, locus YJR066W, strain TOR1, hits give low values) was 0.99, the normalized growth (S. cerevisiae deletion strains, locus YJR075W, strain HOC1, hits give low values) was 1.01 and 0.944 and the normalized growth (S. cerevisiae deletion strains, locus YKL009W, strain mrt4, hits give low values) was 0.973. The normalized growth (S. cerevisiae deletion strains, locus YKL068W, hits give low values) was 1.01, the normalized growth (S. cerevisiae deletion strains, locus YKL085W, strain MDH1 (second series), hits give low values) was 1 and the normalized growth (S. cerevisiae deletion strains, locus YKL085W, strain MDH1, hits give low values) was 1. It also gave a normalized growth (S. cerevisiae deletion strains, locus YKL160W, strain elf1, hits give low values) of 1.02, a normalized growth (S. cerevisiae deletion strains, locus YKR001C, strain vps1, hits give low values) of 0.986 and a normalized growth (S. cerevisiae deletion strains, locus YKR026C, strain gcn3, hits give low values) of 0.991. For the same compound, the normalized growth (S. cerevisiae deletion strains, locus YKR091W, strain srl3, hits give low values) was 0.993, the normalized growth (S. cerevisiae deletion strains, locus YLL001W, strain dnm1, hits give low values) was 1.03 and the normalized growth (S. cerevisiae deletion strains, locus YLL026W, hits give low values) was 1.02. It also gave a normalized growth (S. cerevisiae deletion strains, locus YLL041C, strain sdh2, hits give low values) of 1, a normalized growth (S. cerevisiae deletion strains, locus YLR027C, strain aat2, hits give low values) of 1.01 and a normalized growth (S. cerevisiae deletion strains, locus YLR039C, strain RIC1, hits give low values) of 1.01. The normalized growth (S. cerevisiae deletion strains, locus YLR058C, strain SHM2, hits give low values) was 1.01, the normalized growth (S. cerevisiae deletion strains, locus YLR102C, strain apc9, hits give low values) was 0.983 and the normalized growth (S. cerevisiae deletion strains, locus YLR113W, strain HOG1, hits give low values) was 1.1. For the same compound, the normalized growth (S. cerevisiae deletion strains, locus YLR221C, strain rsa3, hits give low values) was 0.951, the normalized growth (S. cerevisiae deletion strains, locus YLR258W, strain gsy2, hits give low values) was 0.974 and the normalized growth (S. cerevisiae deletion strains, locus YLR262C, strain YPT6 (second series), hits give low values) was 0.915. The normalized growth (S. cerevisiae deletion strains, locus YLR262C, strain YPT6, hits give low values) was 1.04, the normalized growth (S. cerevisiae deletion strains, locus YLR268W, strain sec22, hits give low values) was 0.984 and the normalized growth (S. cerevisiae deletion strains, locus YLR320W, strain mms22, hits give low values) was 0.987. The normalized growth (S. cerevisiae deletion strains, locus YLR330W, strain CHS5, hits give low values) was 1.01, the normalized growth (S. cerevisiae deletion strains, locus YLR342W, strain FKS1 (second series), hits give low values) was 1.06 and the normalized growth (S. cerevisiae deletion strains, locus YLR342W, strain FKS1, hits give low values) was 1.01. The normalized growth (S. cerevisiae deletion strains, locus YLR357W, strain rsc2, hits give low values) was 0.911, the normalized growth (S. cerevisiae deletion strains, locus YLR370C, strain arc18, hits give low values) was 0.995 and the normalized growth (S. cerevisiae deletion strains, locus YLR371W, strain rom2, hits give low values) was 0.991. It also gave a normalized growth (S. cerevisiae deletion strains, locus YLR384C, strain iki3, hits give low values) of 1, a normalized growth (S. cerevisiae deletion strains, locus YLR418C, strain cdc73, hits give low values) of 0.98 and a normalized growth (S. cerevisiae deletion strains, locus YML016C, strain PPZ1, hits give low values) of 1.01. For the same compound, the normalized growth (S. cerevisiae deletion strains, locus YML032C, strain rad52, hits give low values) was 0.993, the normalized growth (S. cerevisiae deletion strains, locus YML120C, strain ndi1, hits give low values) was 1.01 and the normalized growth (S. cerevisiae deletion strains, locus YML124C, strain tub3, hits give low values) was 0.996. For the same compound, the normalized growth (S. cerevisiae deletion strains, locus YMR058W, strain fet3, hits give low values) was 0.688 (active), the normalized growth (S. cerevisiae deletion strains, locus YMR078C, strain ctf18, hits give low values) was 0.992 and the normalized growth (S. cerevisiae deletion strains, locus YMR125W, strain sto1, hits give low values) was 1.01. For the same compound, the normalized growth (S. cerevisiae deletion strains, locus YMR129W, hits give low values) was 0.992, the normalized growth (S. cerevisiae deletion strains, locus YMR205C, strain PFK2, hits give low values) was 1.07 and the normalized growth (S. cerevisiae deletion strains, locus YMR223W, strain ubp8, hits give low values) was 1.01. The normalized growth (S. cerevisiae deletion strains, locus YMR231W, strain pep5, hits give low values) was 0.991, the normalized growth (S. cerevisiae deletion strains, locus YMR307W, strain GAS1, hits give low values) was 1 and 0.976 and the normalized growth (S. cerevisiae deletion strains, locus YNL067W, strain RPL9B, hits give low values) was 0.984. It also gave a normalized growth (S. cerevisiae deletion strains, locus YNL071W, strain lat1, hits give low values) of 1.01, a normalized growth (S. cerevisiae deletion strains, locus YNL153C, strain GIM3, hits give low values) of 1 and a normalized growth (S. cerevisiae deletion strains, locus YNL175C, strain NOP13, hits give low values) of 0.988. For the same compound, the normalized growth (S. cerevisiae deletion strains, locus YNL183C, strain NPR1, hits give low values) was 0.99, the normalized growth (S. cerevisiae deletion strains, locus YNL197C, strain WHI3, hits give low values) was 0.935 and the normalized growth (S. cerevisiae deletion strains, locus YNL209W, strain ssb2, hits give low values) was 0.9 (active). For the same compound, the normalized growth (S. cerevisiae deletion strains, locus YNL224C, strain SQS1, hits give low values) was 1.01, the normalized growth (S. cerevisiae deletion strains, locus YNL233W, strain BNI4, hits give low values) was 0.998 and the normalized growth (S. cerevisiae deletion strains, locus YNL248C, strain rpa49, hits give low values) was 0.946. For the same compound, the normalized growth (S. cerevisiae deletion strains, locus YNL250W, strain rad50, hits give low values) was 0.983, the normalized growth (S. cerevisiae deletion strains, locus YNL271C, strain bni1, hits give low values) was 1 and the normalized growth (S. cerevisiae deletion strains, locus YNL298W, strain CLA4, hits give low values) was 0.988. For the same compound, the normalized growth (S. cerevisiae deletion strains, locus YNL307C, strain MCK1, hits give low values) was 0.982, the normalized growth (S. cerevisiae deletion strains, locus YNL322C, strain KRE1 (second series), hits give low values) was 0.999 and the normalized growth (S. cerevisiae deletion strains, locus YNR049C, strain mso1, hits give low values) was 0.99. For the same compound, the normalized growth (S. cerevisiae deletion strains, locus YNR052C, strain pop2, hits give low values) was 1.01, the normalized growth (S. cerevisiae deletion strains, locus YOL012C, strain htz1) was 0.788 and the normalized growth (S. cerevisiae deletion strains, locus YOL147C, strain pex11, hits give low values) was 0.98. For the same compound, the normalized growth (S. cerevisiae deletion strains, locus YOR001W, strain rrp6, hits give low values) was 1.03, the normalized growth (S. cerevisiae deletion strains, locus YOR061W, strain CKA2, hits give low values) was 1.01 and the normalized growth (S. cerevisiae deletion strains, locus YOR069W, strain VPS5, hits give low values) was 1. The normalized growth (S. cerevisiae deletion strains, locus YOR070C, strain gyp1, hits give low values) was 0.972, the normalized growth (S. cerevisiae deletion strains, locus YOR080W, strain dia2, hits give low values) was 1.01 and the normalized growth (S. cerevisiae deletion strains, locus YOR083W, strain WHI5 (second series), hits give low values) was 0.978. For the same compound, the normalized growth (S. cerevisiae deletion strains, locus YOR083W, strain WHI5, hits give low values) was 0.986, the normalized growth (S. cerevisiae deletion strains, locus YOR106W, strain vam3, hits give low values) was 0.948 and the normalized growth (S. cerevisiae deletion strains, locus YOR136W, strain idh2, hits give low values) was 0.97. For the same compound, the normalized growth (S. cerevisiae deletion strains, locus YOR144C, strain elg1, hits give low values) was 0.987, the normalized growth (S. cerevisiae deletion strains, locus YOR184W, strain ser1, hits give low values) was 0.993 and the normalized growth (S. cerevisiae deletion strains, locus YOR231W, strain MKK1, hits give low values) was 1.07. For the same compound, the normalized growth (S. cerevisiae deletion strains, locus YOR265W, strain rbl2, hits give low values) was 0.996, the normalized growth (S. cerevisiae deletion strains, locus YOR270C, strain vph1, hits give low values) was 0.996 and the normalized growth (S. cerevisiae deletion strains, locus YOR290C, strain snf2, hits give low values) was 0.957. For the same compound, the normalized growth (S. cerevisiae deletion strains, locus YOR316C, strain cot1, hits give low values) was 0.991, the normalized growth (S. cerevisiae deletion strains, locus YPL051W, strain arl3, hits give low values) was 0.973 and the normalized growth (S. cerevisiae deletion strains, locus YPL055C, strain LGE1, hits give low values) was 1.01 and 0.959. It also gave a normalized growth (S. cerevisiae deletion strains, locus YPL078C, strain atp4, hits give low values) of 1.02, a normalized growth (S. cerevisiae deletion strains, locus YPL106C, strain sse1, hits give low values) of 0.936 and a normalized growth (S. cerevisiae deletion strains, locus YPL240C, strain hsp82, hits give low values) of 0.991. For the same compound, the normalized growth (S. cerevisiae deletion strains, locus YPL241C, strain CIN2, hits give low values) was 1.01, the normalized growth (S. cerevisiae deletion strains, locus YPL256C, strain CLN2, hits give low values) was 1.09 and the normalized growth (S. cerevisiae deletion strains, locus YPR119W, strain clb2, hits give low values) was 0.999. For the same compound, the normalized growth (S. cerevisiae deletion strains, locus YPR141C, strain kar3, hits give low values) was 0.987, the normalized growth (S. cerevisiae deletion strains, locus YPR163C, strain tif3, hits give low values) was 0.991 and the normalized growth (S. cerevisiae deletion strains, locus YPR167C, strain met16, hits give low values) was 0.994. For the same compound, the normalized growth (S. cerevisiae deletion strains, strain wtn01, hits give low values) was 1.02 and the normalized growth (S. cerevisiae strains, strain wild type, hits give low values) was 1.
